Laboratory results: ChEMBL document CHEMBL1157539, “Thousands of chemical starting points for antimalarial lead identification” (Nature, 2010)

Legend:
Type in all cases: functional
Plasmodium falciparum [1] = experiment: GSK_TCMDC: Inhibition of Plasmodium falciparum 3D7 in whole red blood cells, using parasite LDH activity as an index of growth. Test compounds present at 2uM
Plasmodium falciparum [2] = experiment: GSK_TCMDC: Inhibition of Plasmodium falciparum Dd2 in whole red blood cells, using parasite LDH activity as an index of growth. Test compounds present at 2uM
HepG2 = experiment: GSK_TCMDC: Percent inhibition of human HepG2 cell line. Test compounds present at 10uM.

SMILES | Inhibition (Plasmodium falciparum [1]) [%] | Inhibition (Plasmodium falciparum [2]) [%] | Inhibition (HepG2) [%]
C=C[C@H]1CN(CCCCCCC)CC[C@H]1CC(O)Cc1ccnc2cc(O)c(OC)cc12.O=C(O)C(=O)O (some centres undefined) | 95 | 59 | 7
COc1cccc2c(NN=Cc3ccc(Cl)cc3)ccnc12 | 99 | 39 | 26
N#Cc1ccc(NC(=O)Nc2ccc(OC(F)(F)F)cc2)cc1 | 98 | 91 | 43
CCc1cc([C@H]2O[C@@H](n3cnc4c(NCC(c5ccccc5)c5ccccc5)nc(NCCNc5ccccn5)nc43)[C@H](O)[C@@H]2O)on1.O=CO | 94 | 32 | 14
Cc1cccc(C(=O)Nc2ccc(N3CCCN(Cc4cccc(O)c4)CC3)cc2)c1.O=C(O)C(F)(F)F | 92 | 44 | 2
CN(C)Cc1cccc(-c2ccc3ccnc(N)c3c2)c1 | 99 | 74 | 21
CC(C)(C)c1ccc(N2C(N)=NC(N)=NC2(C)C)cc1Cl.Cl | 94 | 3 | 51
Cc1cc(=NN=Cc2ccccc2F)c2cccc(C)c2[nH]1 | 100 | 14 | 7
Cc1cc(NC(=O)NCCN2CCC(NC(=O)c3ccc(F)cc3)CC2)c2ccccc2n1 | 99 | 76 | 0
CN(CCN(C)C(=O)NCc1ccccc1)C(=O)NCc1ccccc1 | 100 | 0 | 2
O=C(Nc1nc2cc(S(=O)(=O)NCCCN3CCOCC3)ccc2n1CCCn1ccnc1)c1ccc(Cl)cc1.O=C(O)C(F)(F)F | 95 | 0 | 0
CCCCN1CCN(c2cc(NS(=O)(=O)c3cccc(C(=O)Nc4ccc(C(F)(F)F)cc4)c3)ccc2OC)CC1.O=C(O)C(F)(F)F | 99 | 7 | 6
CN1CCN(CCCN(Cc2ccc(-c3cccc(CNCc4ccc5c(c4)OCO5)c3)cc2)C(=O)CCC2CCCC2)CC1.O=C(O)C(F)(F)F | 92 | 85 | 24
CC(C)(C)CC(C)(C)c1ccc(O)c(CNC2CCCCC2)c1.Cl | 98 | 99 | 92
Cc1cc(F)ccc1Nc1nc(N(C)c2ccccc2)c2cc(OCCN(C)C)ccc2n1 | 94 | 55 | 37
CC(C)C[C@H]1C(=O)N[C@H](C2Cc3ccccc3C2)C(=O)N1[C@@H](C(=O)Nc1ccccc1OCc1ccccc1)c1ccc(F)cc1F | 90 | 67 | 12
Cc1sc(CNCCCNc2cc(=O)c3ccccc3[nH]2)cc1Br | 100 | 83 | 12
CN(CCO)Cc1cccc(-c2ccc(NC(=O)c3cccc(C#N)c3)cc2)c1.O=C(O)C(F)(F)F | 97 | 57 | 23
O=C(NC1CCN(CCC(NC(=O)c2ccccc2)c2ccc(Cl)c(Cl)c2)CC1)c1ccc(Cl)cc1 (centres undefined) | 97 | 36 | 17
Cl.N#Cc1ccc2c(c1)CCN(CCC1CCC(NC(=O)c3cc4ccc(Br)cc4[nH]3)CC1)C2 (centres undefined) | 100 | 17 | 12
COc1ccc(-c2csc3ncnc(Cl)c23)cc1 | 96 | 97 | 0
CC(=O)Nc1ccc(OCCCCN(Cc2ccccc2C(F)(F)F)c2ccc(C#N)c(C(F)(F)F)c2)c(Cl)c1 | 98 | 71 | 0
O=C(Cn1cc(C=C2SC(=NC3CCCC3)N(C3CCCC3)C2=O)c2ccccc21)N1CCCC1 | 100 | 100 | 5
CCCCCC(=O)N1CCOC(CCN2CCC(c3ccccc3)CC2)(c2ccc(Cl)c(Cl)c2)C1 (centres undefined) | 89 | 51 | 17
N=C(N)c1ccc(C=Cc2ccc(C(=N)N)cc2O)cc1.O=S(=O)(O)CCO | 92 | 80 | 10
CC(C)NCc1cccc(-c2cccc(-c3nc4cc(F)ccc4[nH]3)c2)c1.O=C(O)C(F)(F)F | 100 | 85 | 20
O=C(Nc1ccc(C(F)(F)F)cc1)c1ccc(S(=O)(=O)NC2CCCN(CC3CCCCC3)C2)cc1.O=C(O)C(F)(F)F (centres undefined) | 99 | 0 | 45
COc1ccc(CCn2c(C3CCCCC3)nc3oc4ccccc4c(=O)c3c2=O)cc1 | 91 | 66 | 12
